From PubChem BioAssay (NCI)
Compounds without any hit were thinned out: in the full panel of roughly 83,000, 20% have a hit.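 For each line, cells grew in 96-well plates with the test compound present at a single concentration for 48 hours.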 Calls of active or inactive are those of the source. How the source made its calls: active means growth percent below 10; inactive means the rest.

Tests used:
Experiment in all cases: NCI-60 one-dose screen, 48 h (100 = growth as untreated, 0 = no growth, -100 = all killed)
SR leukemia = conditions: 10 µM unless noted
RPMI-8226 leukemia = conditions: 10 µM unless noted
OVCAR-8 ovarian = conditions: 10 µM unless noted
OVCAR-5 ovarian = conditions: 10 µM unless noted
OVCAR-4 ovarian = conditions: 10 µM unless noted
SK-OV-3 ovarian = conditions: 10 µM unless noted
IGROV1 ovarian = conditions: 10 µM unless noted
OVCAR-3 ovarian = conditions: 10 µM unless noted
HS 578T breast = conditions: 10 µM
NCI/ADR-RES ovarian = conditions: 10 µM unless noted
BT-549 breast = conditions: 10 µM unless noted
MDA-MB-435 melanoma = conditions: 10 µM unless noted
SW-620 colon = conditions: 10 µM unless noted
MCF7 breast = conditions: 10 µM unless noted
HCT-116 colon = conditions: 10 µM unless noted
HCC-2998 colon = conditions: 10 µM unless noted
KM12 colon = conditions: 10 µM unless noted
T-47D breast = conditions: 10 µM unless noted

Measured: growth

COc1ccc(/C=c2\c(=O)n(-c3ccccc3)c3nn4c(=O)c(=O)[nH]nc4n23)cc1
inactive: SR leukemia 108% | RPMI-8226 leukemia 110% | OVCAR-8 ovarian 109% | OVCAR-5 ovarian 146% | OVCAR-4 ovarian 107% | SK-OV-3 ovarian 113% | IGROV1 ovarian 113% | OVCAR-3 ovarian 115% | HS 578T breast 114% | NCI/ADR-RES ovarian 106% | BT-549 breast 105% | MDA-MB-435 melanoma 112% | SW-620 colon 106% | MCF7 breast 102% | HCT-116 colon 102% | HCC-2998 colon 108% | KM12 colon 109%

O=C(NC1CC1)c1ccc(-c2nc3ccc4[nH]ncc4c3c3c2CCCC3)cc1
inactive: SR leukemia 32.2% | RPMI-8226 leukemia 50.5% | OVCAR-8 ovarian 38.8% | OVCAR-5 ovarian 75.2% | OVCAR-4 ovarian 61.6% | IGROV1 ovarian 22.7% | OVCAR-3 ovarian 58% | NCI/ADR-RES ovarian 72.1% | BT-549 breast 29.5% | MDA-MB-435 melanoma 11.5% | SW-620 colon 18.7% | MCF7 breast 38.6% | HCT-116 colon 17% | HCC-2998 colon 51.1% | KM12 colon 24.4%
active: SK-OV-3 ovarian -7.43% | HS 578T breast 4.47%

Oc1ccc(-c2cnc(-c3ccccc3)[nH]2)c(O)c1
inactive: SR leukemia 40.2% | RPMI-8226 leukemia 38.7% | OVCAR-8 ovarian 119% | OVCAR-5 ovarian 116% | OVCAR-4 ovarian 106% | SK-OV-3 ovarian 113% | IGROV1 ovarian 94.3% | OVCAR-3 ovarian 107% | HS 578T breast 97.7% | NCI/ADR-RES ovarian 113% | T-47D breast 107% | MDA-MB-435 melanoma 110% | SW-620 colon 109% | MCF7 breast 83.3% | HCT-116 colon 78.6% | HCC-2998 colon 117% | KM12 colon 102%

NS(=O)(=O)c1ccc(N2N=C(c3ccc(Br)cc3)CC2c2cn(-c3ccccc3)nc2-c2ccc(Cl)cc2)cc1 (stereo not given)
inactive: SR leukemia 72% | RPMI-8226 leukemia 74% | OVCAR-8 ovarian 90.6% | OVCAR-5 ovarian 102% | OVCAR-4 ovarian 93.7% | SK-OV-3 ovarian 94.7% | IGROV1 ovarian 93.8% | OVCAR-3 ovarian 95.1% | HS 578T breast 100% | NCI/ADR-RES ovarian 86.6% | T-47D breast 69.2% | MDA-MB-435 melanoma 79.6% | SW-620 colon 96.1% | MCF7 breast 53.1% | HCT-116 colon 63% | HCC-2998 colon 77.8%

Fc1[nH]nc2ccc([C@@H]3Nc4ccc5[nH]ncc5c4[C@H]4C5CCC(C5)[C@@H]34)cc12 (stereo not given in full)
inactive: SR leukemia 42% | RPMI-8226 leukemia 18.2% | OVCAR-8 ovarian 40% | OVCAR-5 ovarian 54.3% | OVCAR-4 ovarian 54.6% | SK-OV-3 ovarian 39.7% | IGROV1 ovarian 43.1% | HS 578T breast 34.8% | NCI/ADR-RES ovarian 15.2% | BT-549 breast 53.2% | SW-620 colon 23.9% | MCF7 breast 21.2% | HCT-116 colon 21% | HCC-2998 colon 58.2% | KM12 colon 20.7%
active: OVCAR-3 ovarian 1.83% | MDA-MB-435 melanoma -42.5%

CC(=O)O[C@H]1[C@H](CC#CC#CC[C@@H]2C[C@]3(C)[C@H]4CC=C5[C@H]6[C@@H](C)[C@H](C)CC[C@]6(C(=O)NCCN(CCN)CCN)CC[C@@]5(C)[C@]4(C)CC[C@H]3C(C)(C)[C@H]2OC(C)=O)C[C@]2(C)[C@H]3CC=C4[C@H]5[C@@H](C)[C@H](C)CC[C@]5(C(=O)NCCN(CCN)CCN)CC[C@@]4(C)[C@]3(C)CC[C@H]2C1(C)C
inactive: SR leukemia 53.9% | RPMI-8226 leukemia 26.6% | OVCAR-5 ovarian 54.6% | OVCAR-4 ovarian 97.4% | SK-OV-3 ovarian 89.2% | IGROV1 ovarian 62.3% | OVCAR-3 ovarian 89% | HS 578T breast 70.6% | NCI/ADR-RES ovarian 49.2% | BT-549 breast 99.9% | MDA-MB-435 melanoma 64.7% | SW-620 colon 64% | HCT-116 colon 75.5% | HCC-2998 colon 72.3% | KM12 colon 86.1%
active: OVCAR-8 ovarian 3.13% | MCF7 breast -0.0516%

COc1cc(C)cc2oc3oc(=O)c(-c4csc(-c5cc6ccccc6oc5=O)n4)cc3c(=O)c12
inactive: SR leukemia 113% | RPMI-8226 leukemia 109% | OVCAR-8 ovarian 103% | OVCAR-5 ovarian 109% | OVCAR-4 ovarian 106% | SK-OV-3 ovarian 120% | IGROV1 ovarian 117% | OVCAR-3 ovarian 116% | HS 578T breast 120% | NCI/ADR-RES ovarian 105% | BT-549 breast 107% | MDA-MB-435 melanoma 105% | SW-620 colon 105% | MCF7 breast 101% | HCT-116 colon 106% | HCC-2998 colon 106% | KM12 colon 107%

Fc1cnccc1-c1nc2ccc3[nH]ncc3c2c2c1CCCC2
inactive: SR leukemia 34.1% | RPMI-8226 leukemia 37.6% | OVCAR-8 ovarian 30.2% | OVCAR-5 ovarian 45.2% | OVCAR-4 ovarian 48.9% | IGROV1 ovarian 12.1% | OVCAR-3 ovarian 30.4% | HS 578T breast 10.8% | NCI/ADR-RES ovarian 32.3% | BT-549 breast 16.1% | MDA-MB-435 melanoma 10.4% | SW-620 colon 14.6% | MCF7 breast 34.7% | HCC-2998 colon 37.5% | KM12 colon 18.4%
active: SK-OV-3 ovarian -21.2% | HCT-116 colon 7.21%
